High-throughput results as filed in PubChem BioAssay.
Dicer inh = inhibitors of Dicer pre-microRNA processing, primary screen, biochemical, cat-ELCCA, chemiluminescence; Endoribonuclease Dicer (Homo sapiens), Q9UPY3; cat-ELCCA pre-miR-21 Dicer processing; hits give high values; z-score at 25 µM; 47,000 compounds, 6% hits; AID 1347074, 2019; in the data active = z-score above about 3, passing the limit was not always enough;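 also: plate controls were vehicle for no effect and no enzyme for full effect; higher signal means more uncleaved substrate so more Dicer inhibition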
Active calls of the source: *. The sample as a whole holds a higher share of hits than the screen did.

SMILES | Dicer inh
CCOc1nc2c(c(-c3ccc(OC)cc3)c1C#N)Cc1ccccc1-2 | -1.6
CC(C(=O)c1ccc(-c2ccccc2F)cc1)N1CCN(c2ccc(C#N)cc2)CC1 (stereo not drawn) | 0.28
Nc1cccc(/C=C/c2nc3ccc(N)cc3[nH]2)c1 | 3.7*
O=c1oc(-c2ccc(Br)cc2)nc2ccccc12 | 3*
OCCSc1nnnn1-c1ccccc1 | -1.3
COc1ccc(CNCc2ccc(SC)cc2)cc1 | 3.9*
O=C(CCCN1CCN(c2ccccn2)CC1)c1ccc(F)cc1 | 1.2
Cc1cc(C)nc(N/C=C(\C#N)S(=O)(=O)Cc2ccco2)n1 | -2.2
Cc1cc(C)n2nc(C)c(-c3ccc(Cl)cc3)c2n1 | 1.9
COc1ccc(C(=O)CSc2nc(C)c(Oc3ccc(Cl)cc3)c(=O)[nH]2)cc1 | 0.31
O=c1[nH]nc(Sc2ncc(Br)cc2[N+](=O)[O-])n1-c1ccccc1 | -1.3
CC(=O)N1CCc2cc(S(=O)(=O)N=S(C)(=O)c3ccc(C)cc3)ccc21 (stereo not drawn) | 1.2
CCN(CC)CCOC(=O)c1ccc(N[C@@H]2O[C@H](CO)[C@@H](O)[C@H](O)[C@H]2O)cc1 | -1.3
Cn1nccc1NS(=O)(=O)c1ccc(F)cc1Cl | -1.1
Cc1ccc(C)c(-c2csc(N)n2)c1 | 3.6*
O=C1CC(c2cccc(O)c2)Nc2ccc3ccccc3c21 (stereo not drawn) | 1.1
COc1cccc2c1OC(CCSC)N1N=C(c3ccccc3O)CC21 (stereo not drawn) | 0.3
COc1ccc(C2Nc3ccc4ccccc4c3C3=C2C(=O)CCC3)cc1OC (stereo not drawn) | 4.5*
Cn1cc(C2CC(=O)N(c3ccc(O)cc3)C2=O)c2ccccc21 (stereo not drawn) | 1.9
O=C1c2ccccc2C(=O)N1c1ccc([N+](=O)[O-])cc1 | -1.1
Cc1ccc(C)n1-c1ccc(N)cc1 | -4
CCc1cc2c(=O)c(-c3nc4ccccc4n3C)coc2c(CN(CC)CC)c1O | 0.32
COc1ccc(-c2c(C(F)(F)F)oc3cc(O)cc(O)c3c2=O)cc1 | 5.3*
COc1ccc(-c2c(C(F)(F)F)nn(C)c2NS(C)(=O)=O)cc1 | -0.51
COc1ccc(N(C(=O)Nc2ccccc2Cl)C(CC(=O)C2CC2)c2ccccc2)cc1 (stereo not drawn) | -1.3
SMILES | Dicer inh
CCCC(NS(=O)(=O)c1cccc2nsnc12)C(=O)O (stereo not drawn) | -0.77
O=[N+]([O-])c1ccc2c(c1)C(=NO)c1cc([N+](=O)[O-])ccc1-2 | -0.89
Cn1c(=O)c2c(nc(NCCc3ccc(O)cc3)n2C)n(C)c1=O | -1.2
CCOC(=O)c1cc(=O)c2ccccc2o1 | -0.25
CCOc1ccc(C(=O)CC2(O)C(=O)N(CCc3ccccc3)c3ccc(Br)cc32)cc1 (stereo not drawn) | 1.8
COC(=O)c1ccc(C(=O)Nc2c(C(N)=O)oc3ccccc23)cc1 | 3.6*
COC(=O)C1=C(C)Nc2nc3ccccc3n2C1c1ccccc1Cl (stereo not drawn) | 0.6
O=C(CSc1nc(-c2cccs2)cc(C(F)(F)F)n1)Nc1cccnc1 | 1.4
O=C(Nc1ccc(Cl)cc1)Nc1csc([N+](=O)[O-])c1 | -0.84
O=C(Cn1nnc2sc3c(c2c1=O)CCCC3)Nc1ccccc1 | 0.74
COc1ccc(C2CC(=O)C3=C(C2)NC(C)=C(C(=O)OC2CCCC2)C3c2ccccc2)cc1 (stereo not drawn) | 0.73
N#Cc1c(=N)nc2oc3ccccc3c3cc(-c4ccccc4)[nH]c1c23 | 0.72
CC1(C)CC(=O)C2=C(C1)NC1=C(C(=O)CC(C)(C)C1)C2c1cccc(O)c1 | 1.1
CCOC(=O)c1c(NC(=O)C(C)Oc2ccc(OC)cc2)sc2c1CCC(C)C2 (stereo not drawn) | 2.7
O=C(Nc1cccc(Cl)c1)Nc1ccc2nnsc2c1 | 1.4
CC(C)(C)C(=O)Oc1ccc2c(=O)c(Oc3ccccc3Br)coc2c1 | -0.06
C=CCN(C(=O)c1ccc(Cl)cc1)c1ccccc1C(=O)NCC(=O)OCC | -0.45
O=C1Nc2ccc(Cl)cc2C(c2ccccc2)=Nc2ccccc21 | -1.2
COCCCN1C(=O)C(=O)/C(=C(/O)c2ccc(C)cc2)C1c1ccc(N(C)C)cc1 (stereo not drawn) | 3.2*
CCOC(=O)c1sc(SCc2ccccc2)c2c1CCCC2=O | -1.6
O=C(CSc1nncn1-c1ccc(C(F)(F)F)cc1)c1cc2ccccc2o1 | 0.19
Cc1onc(-c2c(Cl)cccc2Cl)c1NC(=O)NN(C)C(=S)SCc1c(F)cccc1Cl | 0.26
COC(=O)c1c(NC(=O)c2ccccc2C(=O)O)sc2c1CCC2 | 3.1*
O=C(N1CCN(CCO)CC1)N1c2ccccc2C=Cc2ccccc21 | -0.57
COc1nc2c(c(-c3ccc4ccccc4c3)c1C#N)CCc1ccccc1-2 | -1.4
SMILES | Dicer inh
Cc1ccc(C(=O)/C=C/Sc2ccccn2)cc1 | 0.72
CC1=C(C(=O)OCCc2ccccc2)C(c2ccccn2)C2=C(CCCC2=O)N1 (stereo not drawn) | 1.4
Nc1ccc(-c2nc3ccc(-c4nc5ccccc5o4)cc3[nH]2)cc1 | 6.5*
O=C(NC(=O)c1ccc(C(F)(F)F)cc1)NN1CCCCCC1 | -2.5
N#CCCN(CN1C(=O)C(=O)c2cc(Br)ccc21)C1CCCCC1 | -3.1
O=C1c2cccc3c(N4CCOCC4)ccc(c23)C(=O)N1c1cccc(O)c1 | 0.21
C(=N\Nc1nnc2c(n1)[nH]c1ccccc12)/c1ccc2c(c1)OCO2 | -0.7
N#C/C(=C\NC1CCN(Cc2ccccc2)CC1)S(=O)(=O)c1ccccn1 | -0.99
Cc1ccc(C2=NN3C(C2)c2ccccc2OC3c2ccc(F)cc2)o1 (stereo not drawn) | 2.1
C=CCNc1nc2c(c(=O)[nH]c(=O)n2C)n1Cc1ccc(F)cc1 | 1.7
Cn1c(CN2CCN(c3ccc(Cl)cc3)CC2)nc2ccccc21 | 6.1*
CSC(N)=NCc1ccco1 | 0
CC1=C(C(=O)OC(C)C)C(c2sccc2C)n2c(nc3ccccc32)N1 (stereo not drawn) | 3.5*
CCc1cn[nH]c1-c1c(F)cccc1F | -0.13
CCOC(=O)c1c(NC(=S)NCc2ccccc2)sc2c1CCN(C(=O)OCC)C2 | 3.7*
COC(=O)c1cc(-c2cc(OC)ccc2OC)no1 | 0.69
O=C(O)c1ccc2c(=O)n3c4ccc(Cl)cc4nc3c3ccc(C(=O)O)c1c23 | 0.93
N#Cc1nc(-c2ccccc2OC(F)(F)F)oc1N | 11
O=C(NNS(=O)(=O)c1ccccc1)c1csc2ccc(Cl)cc12 | 0.6
FC(F)(F)c1ccccc1-n1cn[nH]c1=S | -0.85
COc1cc(S(=O)(=O)Nc2cccnc2)ccc1F | 0.84
O=C(Cn1c(NCCO)nc2ccccc21)c1cccc(Br)c1 | 1
COC(=O)c1scc(C)c1N | 0.29
